Results as given in PubChem BioAssay AID1508600 (Functional Genomics Laboratory (NCATS/FGL), 2020).
In all, about 53,000 sequences went through this assay and about 3,700 (7%) were called active. This is one part of a sample in which actives are shown more often than they occur.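 How the source made its calls: active means gene knockdowns whose robust z-score for IL-1 alpha signal is at least 2 or at most -2, so actives lie on both sides; inactive means the rest.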

Assay: Components of the Cytosolic LPS Sensing Pathway: Gene Identification via Genome-wide siRNA Screen;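 further: robust z of the log signal after scaling to non-targeting control siRNA wells of the plate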
Conditions: RAW264.7 macrophages, IL-1a HTRF, actives lie on both sides, screened at 100 nM (by protocol), cells primed 5 h with Pam3CSK4 first
Method in brief: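 Supernatant IL-1a by HTRF from RAW264.7 cells primed with Pam3CSK4 (5 hours) and transfected with LipidA (24 hour) after 48h siRNA knockdown at 100 nM; cell viability checked with CellTiter-Glo.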

z-score, inactive:
GCUCGGCUUUAGAGACCUATT against Cox19 0.379
GACUCUUGUCCCAAGUGUUTT against Bloc1s4 0.144
GGAAAUCAGAGAGAAGAUGTT against Nubp1 -1.53
GGCCGAUGCCAAAUUGGUATT against Olfm1 0.0323
GGCAACUGACUAUUUAUUATT against Kcnk13 0.558
GGCAAAUGUAGACAUGUAUTT against Defb44-ps -0.0483
GGUCUCUGUCUCCAAGAAATT against Fam53c -1.69
CCCAGGUGAGGAUUGAUAATT against Rit2 0.667
GGGAGUGAGUUCUGGAGUGTT against Capn2 0.815
GGGAAAAAUAUCAGUUAUGTT against Khdrbs1 0.465
GGAGUAGCAAAGAACUGCUTT against Arpc4 -0.762
GCCGUUCUGCUAUCACAACTT against Scrn2 -0.531
GCGAGGUGAAAAGCUUCUGTT against Sobp -0.433
GGUGUGUUAAUUUCUAGAUTT against Frs2 0.945
GGCUUUGUGGAUUUUGAAGTT against Cabp4 -1.2
UAGUGAGCAAGGAAUUGGATT against Gm20815 -0.238
GGAUGUACGGAAGCGAUUCTT against Gmpr2 0.404
GGGUCAAUCAGAAGCUAGGTT against Creb3l4 -0.573
GCGAGUUGAAGACUGAAGGTT against Ccdc68 1.44
GGGCAUAUGAGAUUUAUUATT against Trappc2 -0.423
GGCCCAAGAGAUUGAUCAATT against Ivd -0.565
GGUGGUCUACUUAGGUUUATT against Sc5d 0.63
GGAUCUUGGCUAAAGAGGGTT against Slc25a25 0.0129
GGAAAAUGGAGAACUAAAGTT against Uxs1 1.88
CCUGAUAUUCAUGACCAAATT against Wasf2 -0.0177
GGCAACAUGACAAUUGUGGTT against Olfr1215 -0.00863
GCUGGCAGUUUGUAAGUAGTT against Faxc -0.653
GCUAAGACACGAUAAACUUTT against Yes1 1.34
CCAGUCCUACUUAGCAAAGTT against Lrrc75a -1.48
AGUGAAGAAAUGUUUGACATT against Raet1b -1.08
GGGAGGAGAGUGAUUGAGATT against A730013G03Rik 0.682
GUUGAACAAUCUUGUCCUGTT against Rps25 0.518
GCACACUACAACGUAUCACTT against Stpg2 1.31
GGACCUGAACAAUAAGGUUTT against Tagap -1.78
CCUAAACUCAGUGCCUCAGTT against Mrps36 0.579
GGUAAAACAGGUAUGUCGCTT against Ramac 0.48
GCCAGUUCCUAUCUGGCUUTT against 4931428L18Rik 1.03
CCGACCCAAUUAAUGAUCATT against Tlcd2 -1.12
CCAAUGAGUUAAUCACCUUTT against Olfr1135 0.587
GGCUGUGUAUUACUGCGCUTT against Vpreb2 -0.236
GCACGAAUCCUUGGAGAAATT against Batf2 -0.254
GGCCUUUUUUCUAUAUCUATT against Galnt3 -0.637
GCCGCUUAAGAGGGAUUAUTT against Mrpl15 -0.394
GGUACAACUGCUCAUUUUUTT against Rhbdd1 -0.0082
GCUCUGCAUGACCUUACCUTT against Ugt2b1 0.245
CCUCGUUCCUUUGAAAUCATT against Gfi1 0.255
GCACGUACCUGAUAGUCCUTT against Daglb -0.976
GCACUUUAAUCUGGCUACCTT against Dnmt3b -0.78
GGGCUGAAGUGAAACCAGATT against D930048N14Rik 0.415
CCCACGAGGGAUAUAUCUGTT against Cd3d -0.994
GGGCUUUGUUUCCAAGUUGTT against Muc15 -0.285
CGUUCAUGUUGUAAGUAUCTT against Olfr1196 0.461
GCUCCCAAGUUUACCCAGCTT against Mybphl 0.505
GGCAUCCAAUCCUGUGGAGTT against Bcl11a -0.62
GCUAGGAUGUCUGAAAGAGTT against Ccdc178 0.266

z-score, active:
GCCUAGCUGAAAACGUGUCTT against Cog4 5.04
GGUGCCCAUGCUUGUAGGATT against Cstdc1 2.03
GGUGCAGUUUCUCCUCUUUTT against Pla1a 2.09
GCUGGUAAACAUAGGUGGCTT against C1qtnf4 2.18
GGAUACCCUGCUUCCAAAATT against Hpd 2.23
CCGGAAGCUAUUGACCAUUTT against Tmem11 3.21
GGUGAUAAUUAAUGUCUUGTT against Naip1 2.08
GCAACUCAGCUGUUGUGAGTT against Ifitm2 2.99
GGCUGAGAUCUAGCUUACATT against H3c15 -3.21
GGUUAUUCUGGCUAUGGGCTT against Taf15 -2.22
GCCCUAAUCUAUGGGACAUTT against Tmem179 3.06
GGUCUUUCCGGCAGUUCUUTT against Rxrg -2.27
GGAUUUGAGCGAUAUGAGCTT against Tex12 -3.29
GGAAAGAAGAUCGAUUACATT against Atp11c 2.22
